According to the supplement of paper PMC13380429:

System: Vero E6 infected with SARS-CoV-2
Test: inhibition of SARS-CoV-2 cytopathic effect; higher = more antiviral protection, active = above 15
Settings: 48 h

Measured: inhibition of SARS-CoV-2 cytopathic effect

C[C@@H]1NC(C)(C)CO[C@@]1(O)c1cccc(Cl)c1 [radafaxine]
inactive: 1 nM -2.6% | 8.33 nM 3.35% | 100 nM 6.44% | 833.33 nM 7.12% | 10000 nM -0.21%

CCCCCCCCCCC(=O)O[C@H]1CC[C@H]2[C@@H]3CCC4=CC(=O)CC[C@]4(C)[C@H]3CC[C@]12C [Testosterone (undecanoate)]
inactive: 1 nM 1.81% | 8.33 nM 0.82% | 100 nM 0.37% | 833.33 nM 0.31% | 10000 nM 0.21%

Cc1cc(C(=O)NOCCO)c(Nc2ccc(I)cc2F)n(C)c1=O
inactive: 1 nM -2.17% | 8.33 nM -8.75% | 100 nM -12% | 833.33 nM -15.5% | 10000 nM -16.9%

CN(C)CC/C=C1\c2ccccc2CSc2ccccc21 [dosulepin]
inactive: 1 nM -1.78% | 8.33 nM 1.37% | 100 nM 5.41% | 833.33 nM -0.17% | 10000 nM -8.17%

COc1cc(CNC(=O)CCCC/C=C/C(C)C)ccc1O [capsaicin]
inactive: 1 nM 0.65% | 8.33 nM 0.89% | 100 nM 1.27% | 833.33 nM -1.15% | 10000 nM 2.73%

CN1CCN(c2ccc(/C=C(\C#N)c3ccccc3Br)cc2)CC1
inactive: 1 nM 2.51% | 8.33 nM -1.94% | 100 nM -3.13% | 833.33 nM -2.26% | 10000 nM -2.17%

Clc1ccc(-c2nc3sccn3c2/C=N/OCc2ccc(Cl)c(Cl)c2)cc1
inactive: 1 nM -0.5% | 8.33 nM -0.99% | 100 nM -1.16% | 833.33 nM -0.11% | 10000 nM 0.21%

c1ccc(Oc2nc(NC3CCCCC3)c3[nH]cnc3n2)cc1
inactive: 1 nM 0.79% | 8.33 nM -0.47% | 100 nM -1.37% | 833.33 nM -1.49% | 10000 nM -6.42%

Cc1nc(=O)c2cc(CN(C)c3ccc(C(=O)N[C@@H](CCC(=O)O)C(=O)O)s3)ccc2[nH]1 [raltitrexed]
inactive: 1 nM -0.77% | 8.33 nM 5.47% | 100 nM 1.2% | 833.33 nM -4.47% | 10000 nM -1.82%

C[C@@H]1CCC[C@H](C)N1NC(=O)c1ccc(Cl)c(S(N)(=O)=O)c1 [clopamide]
inactive: 1 nM -1.53% | 8.33 nM 2.77% | 100 nM 0.22% | 833.33 nM 5.88% | 10000 nM -2.61%

O=C1c2ccccc2C(Cc2ccnc(F)c2)(Cc2ccnc(F)c2)c2ccccc21
inactive: 1 nM 0.2% | 8.33 nM 0.21% | 100 nM 5.3% | 833.33 nM 2.26% | 10000 nM -2.51%

Cc1nc2c([nH]1)-c1ccccc1N(C(=O)c1ccc(NC(=O)c3ccccc3-c3ccccc3)cc1)CC2 [conivaptan]
inactive: 1 nM 3.24% | 8.33 nM -1.76% | 100 nM 0.14% | 833.33 nM -0.62% | 10000 nM -6.5%

CCN1CCC[C@H]1CNC(=O)c1c(O)c(Cl)cc(Cl)c1OC [raclopride]
inactive: 1 nM -5.41% | 8.33 nM -4.22% | 100 nM -1.29% | 833.33 nM -2.68% | 10000 nM -0.07%

CC(C)(C)OC(=O)c1ncn2c1[C@@H]1CCCN1C(=O)c1c(Br)cccc1-2 [bretazenil]
inactive: 1 nM -1.38% | 8.33 nM -4.36% | 100 nM -1.99% | 833.33 nM -3.96% | 10000 nM -1.07%

COc1ccc2ccc(=O)oc2c1CC=C(C)C [osthol]
inactive: 1 nM 2.39% | 8.33 nM 6.22% | 100 nM 1.91% | 833.33 nM 3.87% | 10000 nM 2.49%

C=C1c2cccc(O)c2C(=O)C2=C(O)[C@]3(O)C(=O)C(C(N)=O)=C(O)[C@@H](N(C)C)[C@@H]3[C@@H](O)[C@H]12 [methacycline]
inactive: 1 nM 1.27% | 8.33 nM -0.1% | 100 nM 1.49% | 833.33 nM 0.36% | 10000 nM 2.34%

CS(=O)(=O)OCCCCOS(C)(=O)=O [busulfan]
inactive: 1 nM -2.94% | 8.33 nM -4.62% | 100 nM -3.55% | 833.33 nM -3.78% | 10000 nM -4.14%

O=C(c1cncc(Br)c1)N1CCC(N2CCCC2)CC1
inactive: 1 nM -1.15% | 8.33 nM -2.01% | 100 nM -1.71% | 833.33 nM -4.94% | 10000 nM 0.82%
